Source: PubChem BioAssay AID652010 (The Scripps Research Institute Molecular Screening Center, 2013)
About 4,100 (1.1%) of roughly 370,000 compounds were called active.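 Rule for the calls: active = inhibition above the mean over all tested compounds plus 3 SD (cut at about 3.6% in these data); inactive = the rest.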 What follows is part of a selection rich in actives, with near analogues and random picks from the rest.

assay: relief of DAX-1 repression of SF-1 activity – cell-based, luminescence, SF-1 (NR5A1), full-length DAX-1, primary screen (AID 652010); conditions: HEK293T StAR-luciferase reporter, SF-1/DAX-1 repression relief; at 6.8 µM; stronger effect = higher value;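 note: 0% = DAX-1 cells with DMSO and 100% = cells lacking DAX-1 with DMSO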

Question: For `Cc1[nH]nc(-c2ccc(OCc3cnn(-c4ccccc4)c3)cc2O)c1Oc1ccc(Cl)cc1`, which inhibition is on record?
Answer: -0.45% (inactive)

Question: With `CCC(CO)Nc1cccc2c1S(=O)(=O)N(Cc1cn(Cc3ccccc3C(F)(F)F)nn1)Cc1ccccc1O2` (configuration not stated) as the compound, how does the inhibition read?
Answer: 0.53% (inactive)

Question: Which inhibition does the source give for `Nc1ncnc2c1ncn2C1OC(CO)CC1O` (configuration not stated) here?
Answer: -1.04% (inactive)

Question: With `CCOC(=O)[C@]12CCCCC/C=C\1N(Cc1ccc(OC)cc1)C(=O)[C@H]2CC(=O)NCc1ccc(C)o1` as the compound, how does the inhibition read?
Answer: 0.47% (inactive)

Question: With `CC1CCN(C(=O)c2ccc3c(=O)n4c(nc3c2)CCCCC4)CC1` as the compound, how does the inhibition read?
Answer: -0.43% (inactive)

Question: For `Cc1ccc(-n2c(SCC(=O)Nc3ccc(S(=O)(=O)Nc4nccs4)cc3)nnc2-c2ccncc2)cc1`, which inhibition is on record?
Answer: -0.77% (inactive)

Question: Which inhibition does the source give for `COc1ccc(C(=O)COC(=O)C(O)c2ccccc2)c(OC)c1` (configuration not stated) here?
Answer: 3.84% (active)

Question: For `Cc1ccc(C(=O)N/N=C/c2sc(=O)n(Cc3cccc(C(=O)O)c3)c2Cl)cc1`, which inhibition is on record?
Answer: -0.16% (inactive)

Question: For `c1ccc2sc(NN=C3CCCC3)nc2c1`, which inhibition is on record?
Answer: 4.11% (active)

Question: Which inhibition does the source give for `CCNc1nc(-c2cc3ccccc3o2)cs1` here?
Answer: 4.18% (active)

Question: With `COc1ccc(CCNC(=O)CSc2nc(-c3ccc(OC)c(OC)c3)ccc2C#N)cc1` as the compound, how does the inhibition read?
Answer: -0.18% (inactive)

Question: With `O=C(NC(=S)Nc1ccc(Br)cc1F)C1CCCCC1` as the compound, how does the inhibition read?
Answer: 3.34% (inactive)

Question: Which inhibition does the source give for `Nc1ccc2c(c1)C(O)c1ccc(Cl)cc1-2` (configuration not stated) here?
Answer: 0.66% (inactive)

Question: Which inhibition does the source give for `CC(=O)c1ccc(NC(=O)c2sc3nc4n(c(=O)c3c2C)CCCCC4)cc1` here?
Answer: 4% (active)

Question: For `O=C(NCC(=O)N1CCCC(C(F)(F)F)C1)c1ccccc1F` (configuration not stated), which inhibition is on record?
Answer: 4.23% (active)

Question: For `NS(=O)(=O)c1ccc2nc(NC(=O)C3=COCCO3)sc2c1`, which inhibition is on record?
Answer: 9.6% (active)

Question: With `Nc1nc2cc(Cl)ccc2n1N` as the compound, how does the inhibition read?
Answer: 0.18% (inactive)

Question: For `Cn1c(SCC(=O)NC2CCCCC2)nnc1-c1cc2ccccc2o1`, which inhibition is on record?
Answer: -0.14% (inactive)

Question: Which inhibition does the source give for `COc1ccc(CCC(=O)OCC(=O)Nc2ccc(C)c(S(=O)(=O)N(C)C)c2)cc1` here?
Answer: 1.11% (inactive)

Question: With `Cc1cccc(NC(=O)C[C@H]2CC[C@H]3[C@@H](COc4ccc(NC(=O)Nc5ccccc5)cc4C(=O)N3C)O2)c1` as the compound, how does the inhibition read?
Answer: 0% (inactive)

Question: For `Cc1cccc(C(=O)Nc2c(-c3ccc(F)cc3)nc3ncccn23)c1`, which inhibition is on record?
Answer: -1.21% (inactive)

Question: With `COc1cc(C2CC(=O)Oc3cc(OC)c(OC)c(OC)c32)cc(OC)c1OC` (configuration not stated) as the compound, how does the inhibition read?
Answer: 0.24% (inactive)

Question: For `O=C(c1cnn2ccccc12)N1CCc2ccccc21`, which inhibition is on record?
Answer: 6% (active)

Question: For `Cc1ccc(OCCC(=O)Nc2ccc(S(=O)(=O)Nc3nccs3)cc2)cc1`, which inhibition is on record?
Answer: -0.38% (inactive)

Question: Which inhibition does the source give for `Cc1cc(C)cc(NC(=O)N2CCC(N(C)CCC(C)C)CC2)c1` here?
Answer: 1.03% (inactive)

Question: For `CCC(C)c1ccc(O)c(/C=N/O)c1` (configuration not stated), which inhibition is on record?
Answer: 0.8% (inactive)

Question: With `CC(CCN1CCC(C(O)(c2ccccc2)c2ccccc2)CC1)Oc1ccc(Cl)cc1` (configuration not stated) as the compound, how does the inhibition read?
Answer: 0.18% (inactive)

Question: With `COc1ccc(-c2cn3ccsc3n2)cc1` as the compound, how does the inhibition read?
Answer: 4.57% (active)

Question: For `COc1ccc(C=C(C#N)C#N)c(CSc2ccccn2)c1`, which inhibition is on record?
Answer: -0.31% (inactive)

Question: For `Cc1ccc(S(=O)(=O)N2C[C@H]3n4c(=O)ccc(=O)n4C[C@H](OC(=O)NC4CCCC4)[C@@]3(O)C2)cc1`, which inhibition is on record?
Answer: -0.77% (inactive)

Question: With `CCCCCCN1CCS(=O)(=O)N(Cc2ccc(C(F)(F)F)cc2)C(C(=O)OC)C1` (configuration not stated) as the compound, how does the inhibition read?
Answer: -0.72% (inactive)

Question: For `Nc1ccc(C(=O)Nc2ccccc2N)cc1`, which inhibition is on record?
Answer: 15.9% (active)

Question: For `Cc1cc(OC(=O)NCCc2ccc(F)cc2)ccc1F`, which inhibition is on record?
Answer: -0.8% (inactive)

Question: Which inhibition does the source give for `O=C(Nc1ccccc1)Nc1nnc(COc2ccccc2F)s1` here?
Answer: 0.16% (inactive)

Question: For `CCOC(=O)[C@]12CCCCC/C=C\1N(Cc1ccc(OC)cc1)C(=O)[C@H]2CC(=O)N1CCOCC1`, which inhibition is on record?
Answer: -0.42% (inactive)

Question: For `O=C(NCC1CCCO1)c1ccc(S(=O)(=O)Nc2ccc(F)cc2)cc1` (configuration not stated), which inhibition is on record?
Answer: 0.67% (inactive)

Question: Which inhibition does the source give for `O=C(NC1CCC1)c1ccc(C#Cc2cccc(F)c2)c[n+]1[O-]` here?
Answer: -2.3% (inactive)

Question: For `CC(C)(C)c1ccc(/C=C/C(=O)NCCCn2ccnc2)cc1`, which inhibition is on record?
Answer: 0.37% (inactive)

Question: Which inhibition does the source give for `Cc1cc(NS(=O)(=O)c2ccc(NC(=O)CSc3nnc(SCc4ccc(F)cc4)s3)cc2)nc(C)n1` here?
Answer: -0.01% (inactive)

Question: For `Cc1nc2cc(NCc3cccs3)ccc2n1C`, which inhibition is on record?
Answer: 2.41% (inactive)

Question: Which inhibition does the source give for `COc1cccc(CSc2nnc(-c3cccnc3)n2Cc2ccccc2)c1` here?
Answer: 1.04% (inactive)

Question: With `NC(=O)CSc1nnc(NC(=O)c2ccc3ccccc3c2)s1` as the compound, how does the inhibition read?
Answer: 6.15% (active)

Question: For `CCC(C)(C)C1CCC(=NNC(=O)c2ccc(Br)o2)CC1` (configuration not stated), which inhibition is on record?
Answer: 1.82% (inactive)

Question: Which inhibition does the source give for `C/C(=N/NC(=O)c1ccn(C)n1)c1ccncc1` here?
Answer: -0.02% (inactive)

Question: For `COc1ccc(OCc2cc(C(=O)N3CCCC3)no2)c2ccccc12`, which inhibition is on record?
Answer: 6.04% (active)

Question: For `COc1ccc(C(=O)N2CCCN(C)CC2)c(OC)c1`, which inhibition is on record?
Answer: 0.26% (inactive)

Question: Which inhibition does the source give for `CC(C)(C)OC(=O)NCc1cc(F)ccc1/C=C/S(=O)(=O)NCCc1ccccc1` here?
Answer: -0.93% (inactive)

Question: For `COc1ccc(CNC(=O)CSc2n[nH]c(N)n2)cc1OC`, which inhibition is on record?
Answer: -0.05% (inactive)

Question: For `COC(=O)[C@H](C(C)C)N(CCc1cn(Cc2ccccc2)nn1)S(=O)(=O)c1ccc(F)cc1Br`, which inhibition is on record?
Answer: -1.05% (inactive)

Question: For `COC(=O)[C@@]12CCCCC3=C1N(CCC3)C(=O)[C@H]2CC(=O)NCc1cccc2ccccc12`, which inhibition is on record?
Answer: -0.9% (inactive)

Question: With `COc1ccc(CN2CCCC(C(=O)c3ccc(Cl)cc3)C2)cc1Cn1cncn1` (configuration not stated) as the compound, how does the inhibition read?
Answer: 0.63% (inactive)

Question: Which inhibition does the source give for `O=C(Oc1ccc(-c2nnco2)cc1)c1ccc(F)c(S(=O)(=O)N2CCOCC2)c1` here?
Answer: -0.14% (inactive)

Question: For `COCCCNC(=O)C[C@H]1C[C@@]2(C(=O)OC)C(=C[C@H](C(C)(C)C)O[C@@H]2C)N(Cc2ccc(Cl)cc2Cl)C1=O`, which inhibition is on record?
Answer: -0.02% (inactive)

Question: With `CSCCC(NC(=O)c1ccco1)C(=O)NCCc1ccc(F)cc1` (configuration not stated) as the compound, how does the inhibition read?
Answer: 0.47% (inactive)

Question: For `Cc1ccc(-n2c(COc3ccccc3)nnc2SCC(=O)Nc2ccc3c(c2)OCCO3)cc1`, which inhibition is on record?
Answer: -2.9% (inactive)

Question: For `CC(C)c1cccc(-c2csc(C(O)c3ccccc3)n2)c1` (configuration not stated), which inhibition is on record?
Answer: 0.06% (inactive)

Question: For `Clc1ccc(-c2cc(-c3ccccn3)on2)c(Cl)c1`, which inhibition is on record?
Answer: 3.68% (active)

Question: With `CCCN1C(=O)c2[nH]nc(-c3ccccc3)c2C1c1ccccc1` (configuration not stated) as the compound, how does the inhibition read?
Answer: -1.18% (inactive)

Question: Which inhibition does the source give for `CC(NCc1ccco1)C(=O)N1CCCCC1` (configuration not stated) here?
Answer: -0.66% (inactive)

Question: For `CC(C)CC(=O)N/C(N)=N/c1nc2ccccc2s1`, which inhibition is on record?
Answer: 4.37% (active)

Question: With `C=CS(=O)(=O)N(Cc1nnn(Cc2ccccc2)c1Br)[C@H](C(=O)OC)C(C)C` as the compound, how does the inhibition read?
Answer: -2.88% (inactive)

Question: For `COc1cc(/C=C/C(=O)OCC(=O)NCCCc2ccccc2)ccc1O`, which inhibition is on record?
Answer: -0.2% (inactive)
